In PubChem BioAssay (NCATS):
Inconclusive results are not listed. Activity calls are given as the source filed them. Unless noted, calls follow the shape of the dose curve; as a rule, active = well fitted activation curve with a large enough effect; inconclusive = small, poorly fitted or top-dose-only effect; inactive = flat fitted curve, though single readings scatter.

Assay: qHTS Assay for Identification of Small Molecule Agonists for Hypoxia Response Element Signaling Pathway (AID 914; active = well fitted activation curve with a large enough effect in the signal ratio, with a control signal flat, not every such curve was filed as active; the % refers to the signal ratio; also: potency is read from the fitted curve at half-maximal effect; as to activation: % of control where 0% means no effect)
Settings: ME-180 (cervical carcinoma) HRE-bla reporter, beta-lactamase ratio, CoCl2, 17 h; activation: hits give high values
In short: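 HRE-bla ME-180 cells, overnight plating in Opti-MEM with 0.5% dialyzed FBS; cpd titration + EC50 CoCl2, 17 h, 37 degrees Celsius; CCF4 2.5 h RT; 460/530 nm ratio; AC50.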

Structure (SMILES) | activation | Potency
O=C(c1cnccn1)N1CCC2(CCCN(Cc3ccccc3)C2)CC1 | 16.9% (inactive) | –
O=C(c1cccc(F)c1)N1CCC2(CCCN(c3ccccn3)C2)CC1 | -10.7% (inactive) | –
CC(C)CN1CC2(CCN(S(=O)(=O)c3ccccc3)CC2)C1 | 6.29% (inactive) | –
N#Cc1ccc(CN2CC3(CCN(C(=O)c4cnccn4)CC3)C2)cc1 | – | 3.16 µM (active)
COc1ccccc1CN1CCCC2(CCN(S(=O)(=O)c3ccccc3)CC2)C1 | -6.58% (inactive) | –
COc1ccccc1CN1CCC2(CC1)CCN(C(=O)c1cccc(F)c1)CC2 | 21.3% (inactive) | –

Assay: Confirmation and Secondary Assay for Modulators of Hemoglobin Beta Chain Splicing at IVS2 705 locus (AID 930);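 also: HeLa cells stably expressing the EGFP-705 splicing reporter; GFP fluorescence per well restored by corrected splicing of the IVS2-705 intron in EGFP; % of control where 0% means no effect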
Settings: HeLa EGFP-705 splicing reporter, GFP fluorescence, 48 h; series mostly up to 38.3 µM; activation: at the top concentration
In short: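 Read-out: total peak GFP fluorescence per well (488 nm excitation, 500-520 nm emission) by laser-scanning cytometry. Cells: HeLa EGFP-705 splicing reporter, 2 days compound exposure in Optimem/2% FCS.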

Structure (SMILES) | activation
Cc1cnc(CNc2ncncc2-c2ccccc2CN(C)C)cn1 | -0.147% (inactive)
COc1ccccc1CNc1ncncc1-c1ccccc1C | -0.248% (inactive)
CN(C)C(=O)c1ccc(-c2nc(NCc3ccccc3)c3ccccc3n2)cc1 | 1.43% (inactive)
CN(C)C(=O)c1ccc(-c2nc(NCc3cccs3)c3ccccc3n2)cc1 | 0.22% (inactive)
c1ccc(Nc2ncnc3ccc(-c4cccnc4)cc23)cc1 | 0.845% (inactive)
CN(C)Cc1ccccc1-c1ccc2ncnc(N3CCOCC3)c2c1 | 0.327% (inactive)
